Assay outcomes (PubChem BioAssay)
NS3h inh CB – blocks HCV NS3 helicase binding to DNA; NS3h Cy5-dT15 DNA binding, fluorescence polarization; inhibition, % at 100 µM; hit rate 1.6% among 16,000;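 active = inhibition above the average over every tested compound plus 3 SD, cut at about 40% in these data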
Cy5 interf NS3h – enhances or quenches Cy5 fluorescence in NS3h assay; AID 720488; fluorescence interference ratio at 100 µM; hit rate 6% among 16,000; Cy5-dT15 DNA with NS3h, fluorescence interference; actives lie on both sides; signal over control mean, under 1 quenches;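 active = compound fluorescence over control fluorescence at most 0.8, a quencher, or at least a set upper limit, an enhancer; inactive = ratio between 0.8 and the set upper limit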
* = called active by the depositor. Compounds with a hit are over-represented: about 6.8% of the library has one in this group of screens.

SMILES	NS3h inh CB	Cy5 interf NS3h
COc1ccc(N2C(=O)C3C4C=CC(C5CC45)C3C2=O)c([N+](=O)[O-])c1 (stereo not drawn)	6	0.98
COc1cccc(NC(=O)/C=C/c2ccc(OC)c(Br)c2)c1	9	1
CCc1ccc(NC(=S)NC(=O)/C=C/c2ccccc2)cc1	49*	0.9
O=C(Nc1ccc(NC(=O)c2ccc(-c3ccc([N+](=O)[O-])cc3)o2)cc1)c1ccco1	-40	0.67*
O/C(=C/c1nc2ccccc2nc1/C=C(/O)c1ccccc1)c1ccccc1	5	1.1
Cc1ccc(NC(=O)COc2ccc3ccccc3c2)cc1	11	1.4*
COC(=O)c1ccc(-n2c(C)cc(C=C3C(=O)N(C)C(=O)N(C)C3=O)c2C)cc1	16	0.8*
CC(=O)Nc1cc(-c2ccc(Cl)cc2)[nH]n1	7	0.67*
C=CCOc1ccc(Cl)cc1/C=C1/SC(=S)NC1=O	12	1.2*
NC(=O)OC(c1ccccc1[N+](=O)[O-])P(=O)(c1ccccc1)c1ccccc1 (stereo not drawn)	-3	0.94
COc1cccc(NC(=O)CSc2nc3ccccc3o2)c1	12	0.67*
CN(C)CC#CC(O)(c1ccccc1)c1ccccc1	-20	1
COc1cccc(C2=NN(C(=O)c3cccc(Br)c3)C(O)(C(F)(F)F)C2)c1 (stereo not drawn)	13	0.92
CN(C)c1ccc(NC2=NS(=O)(=O)c3ccccc32)cc1	0	0.95
CCOc1cc(/C=C2\SC(=S)N(CC(C)C)C2=O)ccc1O	13	0.78*
COc1cc(OC)cc(C(=O)N2CCN(C3CCC(c4ccccc4)CC3)CC2)c1 (stereo not drawn)	13	0.82
COc1cc(C=C2C(=O)N(C)C(=O)N(C)C2=O)ccc1OCc1ccccc1Cl	5	1
COc1ccc(-n2cnc3cc(Nc4nnc(C)c5ccccc45)ccc32)cc1	5	0.74*
O=C1/C(=C/c2ccc(I)o2)SC(=S)N1c1ccccc1	13	0.69*
NC(=S)N/N=C\c1cc2c(cc1[N+](=O)[O-])OCO2	10	0.79*
Cc1ccc(C(=O)Nc2ccccc2C(=O)O)cc1	2	0.95
COc1ccc(OC)c(N(CC(=O)Nc2ccc(Cl)cc2)S(C)(=O)=O)c1	1	1
NC(=O)c1ccc(NC(=O)c2ccccc2[N+](=O)[O-])cc1	-7	0.97
COc1cc(C(=O)N2CCc3ccccc3C2)cc(OC)c1OC	5	1
O=C(COc1ccccc1)Nc1ccc(Cc2ccncc2)cc1	20	0.71*
SMILES	NS3h inh CB	Cy5 interf NS3h
CC(=O)CC(=O)Nc1ccc(Cl)c(C(F)(F)F)c1	4	0.68*
CN(C)/C=C/C=C1\CC(=O)N(c2ccccc2)C1=O	8	0.89
CCOc1c(Br)cc(/C=C(\C#N)c2nn(CCO)c(N)c2C#N)cc1OC	-25	0.79*
CC(C)N1C(=O)/C(=C\c2cccs2)SC1=S	0	1
O=C(Nc1ccc(-c2cnc(-c3ccc(NC(=O)c4ccccc4)cc3)nc2)cc1)c1ccccc1	3	0.95
C=CCN1C(=O)/C(=C\c2ccc(OCCOc3cccc(OC)c3)cc2)SC1=S	6	1
CCOc1ccccc1NC(=O)CN(c1cccc(OC)c1)S(=O)(=O)c1ccccc1	22	0.98
CCOC(=O)c1cccc(NC2C=CS(=O)(=O)C2)c1 (stereo not drawn)	6	1
Cc1cc([N+](=O)[O-])c(-c2ccc(C=C3C(=O)c4ccccc4C3=O)o2)cc1Cl	6	1
CCOC(=O)c1cccc(NC(=O)/C=C/c2ccccc2Cl)c1	12	1
O=C1OC(c2ccccc2)=C/C1=C/c1ccc(-c2ccc([N+](=O)[O-])cc2)o1	12	0.8*
CCN(CC)C(=O)CN(c1cc(Cl)cc(Cl)c1)S(C)(=O)=O	4	1.2
CCCCCCN1C(=O)C(O)=C(C(C)=O)C1c1ccc(C)cc1 (stereo not drawn)	-8	1
CCOc1cc(C(=S)N2CCOCC2)ccc1OS(=O)(=O)c1ccc(C)cc1	11	0.88
CCOc1ccc(-c2cc(C)n3nc(C(N)=O)cc3n2)cc1	6	0.63*
CC(C)(CO)NCC(=O)NCCNc1ccc([N+](=O)[O-])cc1Cl	-2	1
COc1ccc(C2CC(C(F)(F)F)n3ncc(C(=O)Nc4ccccc4SC)c3N2)cc1 (stereo not drawn)	8	1
O=C(NC(=S)Nc1ccc(Cl)cc1Cl)c1ccco1	0	1.1
CSc1ccc(S(=O)(=O)N(CC(=O)Nc2ccc(C(C)=O)cc2)c2ccc(C)cc2)cc1	17	0.73*
CCCOc1ccc(/C=N\N2CCN(Cc3ccccc3Cl)CC2)cc1	16	1
O=C(Nc1ccc(Cl)cn1)c1cc(Br)ccc1Cl	7	1
COc1cc(NC(C)=O)c(Cl)cc1NC(=O)c1ccccc1	4	1
Cc1ccc2ccc(S(=O)(=O)n3nc(C)cc3C)cc2c1	7	1
